Data: PubChem BioAssay (NCATS)
Inconclusive results are not listed. The source made the active and inactive calls. Unless noted, calls follow the shape of the dose curve; as a rule, active = well fitted curve in the direction sought with a large enough effect; inconclusive = small, poorly fitted or top-dose-only effect, or another doubt; inactive = no such curve, though single readings can be large; an effect the other way counts as inactive or inconclusive.

Key:
Furin (Homo sapiens) = Furin (Homo sapiens) (UniProt P09958); test: Furin counterscreen qHTS for Zika virus inhibitors (AID 1347149); also: nearly all actives have a fitted effect of over 70% in size; also: potency is read from the fitted curve at half-maximal effect
Procedure, shortened: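 Counterscreen measures cleavage of 2 microM BOC-RVRR-AMC, below its ~15 microM Km, by 5 nM full-length human furin at pH 7.0 after a 15-min compound preincubation. Inhibition derives from the 15-min fluorescence increase at 37C.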

[1] = Confirmatory screen GU Rhodamine qHTS for Zika virus inhibitors qHTS (AID 1347157); also: nearly all actives have a fitted effect of over 70% in size; also: potency is read from the fitted curve at half-maximal effect
Procedure, shortened: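 Enzyme 25 nM in Tris-HCl pH 8.0 + 0.01% Tween 20; compounds up to 114 microM, 15 min RT dark; + Rhod110 substrate 1.5 microM; read t0 and 15 min; delta fluorescence → % inhibition → 4-parameter Hill fit.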

[2] = Confirmatory screen NINDS Rhodamine qHTS for Zika virus inhibitors (AID 1347161); also: nearly all actives have a fitted effect of over 60% in size; also: potency is read from the fitted curve at half-maximal effect
Procedure, shortened: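 Aprotinin served as in-plate control. Conditions: 25 nM linked NS2B-NS3, pH 8.0 Tris buffer, titrated compounds, 15 min preincubation and 15 min reaction with 1.5 microM Rhod110 substrate at room temperature.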

[3] = test system: Zika virus NS2B-NS3 protease (linked); test: 384 well plate NINDS AMC confirmatory qHTS for Zika virus inhibitors (AID 1347163); also: nearly all actives have a fitted effect of over 50% in size; also: potency is read from the fitted curve at half-maximal effect
Procedure, shortened: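 Fluorescence at 355/460 nm was read after 25 minutes of cleavage of 30 microM Ac-VKTGKR-AMC at room temperature, in the dark. Before substrate addition, compounds (up to 1 mM final) sat ~15 minutes with 5, 30 or 60 nM linked protease. Signals were normalized to no-enzyme and no-inhibitor wells.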

[4] = Tertiary RLuc qRT-PCR qHTS assay for Zika virus inhibitors (AID 1347169); also: top concentration of the series differs between compounds; % is scaled to controls: 0 for no effect and ±100 for the full control effect; nearly all actives have a fitted effect of over 55% in size
Procedure, shortened: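 Orthogonal cell-based readout: luminescence measured 1-1.5 hrs after adding live-cell Renilla substrate to Vero cells that had been infected with ZIKV-RLuc (MOI 1-2) post-compound, incubated 48-72 hrs at 37 degrees C.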

[5] = ZIKV-mCherry secondary qHTS for Zika virus inhibitors (AID 1347158); also: top concentration of the series differs between compounds
Procedure, shortened: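 Percent infection is the share of Hoechst-identified Vero nuclei with mCherry signal above 450 RFU (3 SD over negative controls). Cells were infected with recombinant ZIKV-mCherry at MOI 1 after compound addition and imaged 48–72 h later.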

[6] = test system: Zika virus NS2B-NS3 protease (linked construct); test: 384 well plate NINDS Rhodamine confirmatory qHTS for Zika virus inhibitors (AID 1347164);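 also: fluorescence from protease cleavage of Ac-LKRR-rhodamine 110 substrate; potency is read from the fitted curve at half-maximal effect; nearly all actives have a fitted effect of over 65% in size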
Procedure, shortened: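 Fluorescence at 485/538 nm was measured 25 minutes after adding 10 microM Ac-LKRR-Rd substrate, in the dark at room temperature. The protease (5, 30 or 60 nM final) had been preincubated ~15 minutes with compound; aprotinin as control.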

[7] = target: Estrogen receptor (Homo sapiens) (UniProt P03372); test: qHTS assay for small molecule antagonists of estrogen receptor alpha signaling (AID 588513; active = well fitted curve in the direction sought with a large enough effect in the signal ratio, with a control signal flat, not every such curve was filed as active; the % refers to the signal ratio; also: % is scaled to controls: 0 for no effect and ±100 for the full control effect)
Procedure, shortened: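 Antagonist mode: inhibition of 0.5 nM 17-beta-estradiol-driven beta-lactamase reporter in HEK 293 ER-alpha-UAS-bla cells, 18 h at 37C, CCF4 readout after 2 h at RT. Normalised to estradiol and DMSO; titration fitted to Hill.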

[8] = target: Estrogen receptor (Homo sapiens) (UniProt P03372); test: qHTS assay for small molecule agonists of estrogen receptor alpha signaling (AID 588514; calls by dose curve;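 also: 0% = vehicle only and 100% = reference agonist; nearly all actives have a fitted effect of over 70% in size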)
Procedure, shortened: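 EC50 and efficacy came from Hill fits of beta-lactamase reporter signal (CCF4 dye, 2 h at room temperature) scaled between DMSO and 20 nM 17-beta-estradiol. Agonist mode: HEK293 ER-alpha-UAS-bla cells in charcoal/dextran-stripped serum medium, 18 h compound exposure at 37 C.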

[9] = target: Bile acid receptor (Homo sapiens) (UniProt Q96RI1); test: qHTS assay for small molecule antagonists of farnesoid X receptor signaling (AID 588526; calls by dose curve; also: % is scaled to controls: 0 for no effect and ±100 for the full control effect)
Procedure, shortened: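 Concentration-response titrations were fitted to the Hill equation for half-maximal inhibition and maximal response, with data normalised to 50 uM chenodeoxycholic acid and DMSO control wells. Cells: FXR-UAS-bla HEK293T, dialyzed FBS.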

[10] = qHTS assay for small molecule antagonists of peroxisome proliferator-activated receptor delta signaling (AID 588535; active = well fitted inhibition curve with a large enough effect in the signal ratio, with a control signal flat, not every such curve was filed as active; the % refers to the signal ratio;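 as to max response: cells co-treated with a PPAR-delta agonist as stimulator during compound exposure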); conditions: HEK293T PPARd-UAS-bla, beta-lactamase FRET ratio, 18 h; 460 nm channel
Procedure, shortened: (§1)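 Inhibition of PPAR-delta response element-driven beta-lactamase expression is measured in HEK293T cells exposed to a compound titration series for 18 hrs at 37 C. Half-maximal inhibition comes from Hill equation fitting.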

[11] = target: Peroxisome proliferator-activated receptor delta (Homo sapiens) (UniProt Q03181); test: as above
Procedure, shortened: as §1

[12] = target: Vitamin D3 receptor (Homo sapiens) (UniProt P11473); test: qHTS assay for small molecule antagonists of vitamin D receptor signaling (AID 588541; calls by dose curve;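 also: receptor activated by calcitriol during compound treatment; series mostly up to about 77 µM; % is scaled to controls: 0 for no effect and ±100 for the full control effect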)
Procedure, shortened: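 VDR-UAS-bla HEK293T cells (2000/well, 2% charcoal-stripped FBS) were treated with titrated compounds plus 1-alpha,25-dihydroxyvitamin D3 (50 nM or 3 nM final) for 16 h at 37 C. CCF4 beta-lactamase fluorescence was read; Hill fits gave IC50.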

[13] = target: Vitamin D3 receptor (Homo sapiens) (UniProt P11473); test: qHTS assay for small molecule agonists of vitamin D receptor signaling (AID 588543; calls by dose curve;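 also: 0% = DMSO basal and 100% = reference agonist control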)
Procedure, shortened: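 Agonist-mode beta-lactamase reporter: HEK293T VDR-UAS-bla cells in charcoal-stripped 2% FBS, compound series 16 h 37 C, CCF4 2 h RT. EC50 from Hill fit, scaled against DMSO and 50 nM calcitriol control.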

[14] = qHTS assay for small molecule agonists of retinoid X receptor alpha signaling (AID 588544; calls by dose curve;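 as to activation: 0% = DMSO basal wells and 100% = reference agonist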); conditions: HEK293T RXRa-UAS-bla, beta-lactamase reporter, 18 h; 530 nm emission
[15] = target: Retinoic acid receptor RXR-alpha (Homo sapiens) (UniProt P19793); test: as above
[16] = target: Thyroid hormone receptor beta (Homo sapiens) (UniProt P10828); test: qHTS assay for small molecule agonists of thyroid hormone receptor beta signaling (AID 588545; calls by dose curve;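 also: 0% = DMSO only and 100% = 10 nM T3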)
Procedure, shortened: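 Beta-lactamase reporter activity under TR response element control is measured in HEK 293 cells after 18 hrs compound exposure. Signal is ratiometric CCF4 fluorescence, 460/530 nm.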

[17] = qHTS assay for small molecule antagonists of retinoid X receptor alpha signaling (AID 588546; active = well fitted inhibition curve with a large enough effect in the signal ratio, with a control signal flat, not every such curve was filed as active; the % refers to the signal ratio;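 also: cells stimulated with 9-cis-retinoic acid as agonist; % is scaled to controls: 0 for no effect and ±100 for the full control effect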); conditions: HEK293T RXRa-UAS-bla, beta-lactamase ratio, antagonist mode; measured here: W530 green channel, cytotoxicity proxy
Procedure, shortened: (§2)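 Beta-lactamase reporter inhibition, read as CCF4 fluorescence ratio (ex 405, em 460/530 nm) after 2 h at RT. HEK293T UAS-bla cells, 2500/well, were stimulated with 9-cis-RA at 500 or 100 nM final alongside test compound for 18 h at 37 C.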

[18] = target: Retinoic acid receptor RXR-alpha (Homo sapiens) (UniProt P19793); test: as above; conditions: HEK293T RXRa-UAS-bla, beta-lactamase ratio, antagonist mode
Procedure, shortened: as §2

[19] = target: Thyroid hormone receptor beta (Homo sapiens) (UniProt P10828); test: qHTS assay for small molecule antagonists of thyroid hormone receptor beta signaling (AID 588547; active = well fitted inhibition curve with a large enough effect in the signal ratio, with a control signal flat, not every such curve was filed as active; the % refers to the signal ratio); conditions: TR-UAS-bla HEK293, beta-lactamase ratio, antagonist mode, 18 h
Procedure, shortened: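 TR-UAS-bla GripTite HEK293 cells in 2% charcoal/dextran FBS medium were preincubated 4 h at 37 C, given compound (0.59 nM to 92 uM) plus 0.4 nM T3 (final) for 18 h, then CCF4 for 2 h at RT; Hill fit gave IC50.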

[20] = qHTS assay for small molecule agonists of the antioxidant response element (ARE) signaling pathway (AID 651741; active = well fitted activation curve with a large enough effect in the signal ratio; the % refers to the signal ratio; also: % of control where 0% means no effect)
Procedure, shortened: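 Reporter: beta-lactamase under ARE, stably in HepG2. Exposure: 16 h, 37 C, compounds delivered in DMSO by pin tool after 5 h cell preincubation. Readout: FRET substrate fluorescence after 2 h at RT.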

[21] = qHTS assay for small molecule activators of the p53 signaling pathway (AID 651743; active = well fitted activation curve with a large enough effect in the signal ratio, not every such curve was filed as active; the % refers to the signal ratio; also: series mostly up to about 92 µM; % of control where 0% means no effect); conditions: HCT-116 p53RE-bla, beta-lactamase FRET ratio, 16 h; stronger effect = higher value
Procedure, shortened: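 Agonist-mode quantitative HTS in HCT-116 cells carrying a p53-response-element beta-lactamase reporter; 16 h compound treatment at 37 C, then FRET substrate loading for 2 h at room temperature and fluorescence read.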

[22] = qHTS assay for small molecule activators of the nuclear factor-kappa B (NF-kB) signaling pathway (AID 651749; active = well fitted activation curve with a large enough effect in the signal ratio; the % refers to the signal ratio; also: series mostly up to about 77 µM; % of control where 0% means no effect); conditions: NF-kB-bla ME-180 cells, beta-lactamase FRET ratio, 16 h; stronger effect = higher value
Procedure, shortened: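 Human ME-180 cervical cells with an NF-kB-bla construct; compounds added via 23 nL pin transfer, DMSO as vehicle; incubation 16 hr. Reporter activity measured by FRET disruption.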

[23] = qHTS assay for environmental chemicals that activate the Aryl hydrocarbon Receptor (AhR) signaling pathway (AID 651777); conditions: 1A2-DRE human hepatoma cells, luciferase, 24 h; stronger effect = higher value; also: % of control where 0% means no effect; nearly all actives have a fitted effect of over 15% in size
Procedure, shortened: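 Induction of CYP1A2 transcription through AhR is detected by luciferase in 1A2-DRE hepatoma cells. Compounds or DMSO act for 24 hr at 37 C before a 30 min One-Glo step at room temperature.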

[24] = target: Peroxisome proliferator-activated receptor alpha (Homo sapiens) (UniProt Q07869); test: qHTS assay for small molecule agonists of the peroxisome proliferator-activated receptor alpha (PPARalpha) signaling pathway (AID 651778); conditions: PathHunter PPARalpha complementation, chemiluminescence, 6 h; stronger effect = higher value; also: % of control where 0% means no effect
Procedure, shortened: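 Cells plated at 2,000/well and held overnight at 37 C, 5% CO2, then compound added by pin tool for 6 hr; after PathHunter detection reagent and 60 min at room temperature, chemiluminescence from enzyme complementation was read.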

[25] = qHTS assay for small molecule agonists of the antioxidant response element (ARE) signaling pathway measured by Nrf2-dependant transcriptional activity (AID 720636; active = well fitted curve in the direction sought with a large enough effect in the repeat runs; an effect the other way counts as inactive or inconclusive;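 also: HepG2 cells with an ARE-driven luciferase reporter; % of control where 0% means no effect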)
Procedure, shortened: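 We exposed ARE-luc HepG2 cells, seeded in assay medium with 1% dialyzed FBS and allowed 6 hr to adhere, to test compounds overnight (16 hr, 37 C) before measuring luciferase with ONE-Glo.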

[26] = qHTS assay for cell viability of HEK293 cells (AID 743288); conditions: ATP luminescence (CellTiter-Glo), 18 h; max response: stronger effect = lower value; also: potency is read from the fitted curve at half-maximal effect; nearly all actives have a fitted effect of over 50% in size
Procedure, shortened: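 Readout is luciferase-coupled ATP content (CellTiter-Glo luminescence, 30 min room temperature) as a measure of metabolically competent cells. Parental HEK293 cells were plated 5 h or more before compound addition, then treated 18 h at 37 C.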

[27] = qHTS assay for cell viability of the p53RE-bla HCT-116 cell line (AID 743292); also: potency is read from the fitted curve at half-maximal effect; nearly all actives have a fitted effect of over 55% in size
Procedure, shortened: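 In this qHTS counter-screen, metabolically competent p53RE-bla HCT-116 cells were counted via their ATP content. Compounds were applied for 16 h at 37 C and luciferase-coupled luminescence was measured.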

[28] = target: Nuclear receptor subfamily 1 group I member 2 (Rattus norvegicus) (UniProt Q9R1A7); test: qHTS assay for small molecule activators of the rat pregnane X receptor (rPXR) signaling pathway (AID 651751; call rule not given here; also: 0% is about no effect); conditions: rPXR reporter cells, luciferase (One-Glo), 24 h
[29] = qHTS assay for small molecule activators of the human pregnane X receptor (PXR) signaling pathway (AID 720659; call rule not given here; also: 0% is about no effect)

Chain of Furin (Homo sapiens) (P09958 whole entry, looked up): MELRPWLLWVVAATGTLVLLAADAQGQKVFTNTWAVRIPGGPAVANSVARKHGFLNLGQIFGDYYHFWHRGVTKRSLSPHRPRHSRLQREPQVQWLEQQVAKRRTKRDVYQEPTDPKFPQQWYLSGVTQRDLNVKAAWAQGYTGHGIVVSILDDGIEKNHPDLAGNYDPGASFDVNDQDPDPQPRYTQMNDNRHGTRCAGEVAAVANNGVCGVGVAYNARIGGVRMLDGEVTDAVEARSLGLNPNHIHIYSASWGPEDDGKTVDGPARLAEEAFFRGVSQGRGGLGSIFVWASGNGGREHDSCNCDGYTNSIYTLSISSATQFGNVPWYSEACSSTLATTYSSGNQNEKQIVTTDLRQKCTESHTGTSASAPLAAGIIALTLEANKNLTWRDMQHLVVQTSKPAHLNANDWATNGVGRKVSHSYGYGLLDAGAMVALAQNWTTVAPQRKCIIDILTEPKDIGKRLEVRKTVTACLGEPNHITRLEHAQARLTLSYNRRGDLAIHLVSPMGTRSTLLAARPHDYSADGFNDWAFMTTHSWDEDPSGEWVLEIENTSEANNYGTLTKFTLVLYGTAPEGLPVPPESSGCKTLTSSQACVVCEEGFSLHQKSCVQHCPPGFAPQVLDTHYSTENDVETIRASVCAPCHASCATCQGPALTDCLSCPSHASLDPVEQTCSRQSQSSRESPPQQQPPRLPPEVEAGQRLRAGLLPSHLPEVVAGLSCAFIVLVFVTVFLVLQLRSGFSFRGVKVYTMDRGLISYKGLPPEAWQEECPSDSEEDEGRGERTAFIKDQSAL
Chain of Thyroid hormone receptor beta (Homo sapiens) (P10828 whole entry, looked up): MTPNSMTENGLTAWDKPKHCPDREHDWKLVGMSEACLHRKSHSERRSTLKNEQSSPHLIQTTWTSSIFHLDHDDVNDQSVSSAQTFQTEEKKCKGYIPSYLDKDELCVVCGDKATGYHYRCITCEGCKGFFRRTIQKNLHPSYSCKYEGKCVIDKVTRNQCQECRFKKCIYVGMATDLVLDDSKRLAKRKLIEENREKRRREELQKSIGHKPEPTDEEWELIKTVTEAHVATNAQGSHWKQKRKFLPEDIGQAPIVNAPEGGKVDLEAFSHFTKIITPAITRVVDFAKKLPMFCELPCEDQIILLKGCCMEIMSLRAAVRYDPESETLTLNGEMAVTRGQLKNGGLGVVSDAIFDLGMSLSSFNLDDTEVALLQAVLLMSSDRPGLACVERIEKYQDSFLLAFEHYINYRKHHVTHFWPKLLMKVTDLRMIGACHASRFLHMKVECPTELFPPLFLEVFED
Chain of Vitamin D3 receptor (Homo sapiens) (P11473 whole entry, looked up): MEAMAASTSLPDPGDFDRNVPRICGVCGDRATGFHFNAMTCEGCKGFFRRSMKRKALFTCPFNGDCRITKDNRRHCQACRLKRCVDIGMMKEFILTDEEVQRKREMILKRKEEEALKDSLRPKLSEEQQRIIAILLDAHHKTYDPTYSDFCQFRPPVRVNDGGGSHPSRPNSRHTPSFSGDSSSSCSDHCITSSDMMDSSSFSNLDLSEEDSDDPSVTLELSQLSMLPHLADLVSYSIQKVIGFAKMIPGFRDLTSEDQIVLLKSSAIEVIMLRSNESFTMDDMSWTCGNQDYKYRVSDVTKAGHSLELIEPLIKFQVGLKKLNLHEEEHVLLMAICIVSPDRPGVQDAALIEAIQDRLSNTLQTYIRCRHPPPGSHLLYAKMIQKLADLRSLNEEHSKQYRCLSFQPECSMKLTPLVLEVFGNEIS
Chain of Estrogen receptor (Homo sapiens) (P03372 whole entry, looked up): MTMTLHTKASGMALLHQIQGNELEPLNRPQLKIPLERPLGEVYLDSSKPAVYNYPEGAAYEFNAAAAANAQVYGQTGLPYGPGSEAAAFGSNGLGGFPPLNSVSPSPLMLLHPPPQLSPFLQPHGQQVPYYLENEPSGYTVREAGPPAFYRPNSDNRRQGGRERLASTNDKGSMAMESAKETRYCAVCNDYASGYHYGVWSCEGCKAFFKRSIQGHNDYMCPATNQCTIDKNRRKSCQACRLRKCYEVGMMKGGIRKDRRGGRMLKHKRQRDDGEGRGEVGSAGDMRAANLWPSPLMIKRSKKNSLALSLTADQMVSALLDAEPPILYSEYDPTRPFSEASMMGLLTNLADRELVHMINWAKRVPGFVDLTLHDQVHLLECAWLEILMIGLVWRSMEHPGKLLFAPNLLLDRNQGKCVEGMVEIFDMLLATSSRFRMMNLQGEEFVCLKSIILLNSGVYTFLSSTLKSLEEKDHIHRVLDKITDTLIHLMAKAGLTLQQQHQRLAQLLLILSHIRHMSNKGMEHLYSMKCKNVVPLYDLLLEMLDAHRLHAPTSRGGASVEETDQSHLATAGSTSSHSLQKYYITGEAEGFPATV
Chain of Retinoic acid receptor RXR-alpha (Homo sapiens) (P19793 whole entry, looked up): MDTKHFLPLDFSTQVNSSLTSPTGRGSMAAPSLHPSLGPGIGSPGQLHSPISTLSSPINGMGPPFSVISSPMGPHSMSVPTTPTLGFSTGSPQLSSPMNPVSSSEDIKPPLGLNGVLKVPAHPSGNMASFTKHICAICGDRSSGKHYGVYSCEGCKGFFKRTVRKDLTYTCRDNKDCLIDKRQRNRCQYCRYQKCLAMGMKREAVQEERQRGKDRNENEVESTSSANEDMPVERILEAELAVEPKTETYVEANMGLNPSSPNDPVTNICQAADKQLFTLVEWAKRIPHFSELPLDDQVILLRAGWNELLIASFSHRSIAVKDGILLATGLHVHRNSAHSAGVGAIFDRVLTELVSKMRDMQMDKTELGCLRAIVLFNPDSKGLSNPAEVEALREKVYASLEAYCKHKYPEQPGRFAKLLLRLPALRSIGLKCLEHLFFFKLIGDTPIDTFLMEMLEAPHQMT
Chain of Peroxisome proliferator-activated receptor delta (Homo sapiens) (Q03181 whole entry, looked up): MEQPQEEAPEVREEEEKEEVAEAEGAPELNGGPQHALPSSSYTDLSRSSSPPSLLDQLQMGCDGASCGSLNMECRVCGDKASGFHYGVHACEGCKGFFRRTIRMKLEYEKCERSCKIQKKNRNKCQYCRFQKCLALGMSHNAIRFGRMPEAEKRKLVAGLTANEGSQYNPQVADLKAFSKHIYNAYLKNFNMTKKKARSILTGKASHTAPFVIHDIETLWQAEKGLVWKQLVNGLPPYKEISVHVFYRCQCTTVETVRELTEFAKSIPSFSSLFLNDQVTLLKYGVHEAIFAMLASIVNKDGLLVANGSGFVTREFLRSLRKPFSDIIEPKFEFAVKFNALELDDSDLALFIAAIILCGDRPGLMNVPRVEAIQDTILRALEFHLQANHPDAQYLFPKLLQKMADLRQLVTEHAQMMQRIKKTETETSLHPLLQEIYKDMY
Chain of Peroxisome proliferator-activated receptor alpha (Homo sapiens) (Q07869 whole entry, looked up): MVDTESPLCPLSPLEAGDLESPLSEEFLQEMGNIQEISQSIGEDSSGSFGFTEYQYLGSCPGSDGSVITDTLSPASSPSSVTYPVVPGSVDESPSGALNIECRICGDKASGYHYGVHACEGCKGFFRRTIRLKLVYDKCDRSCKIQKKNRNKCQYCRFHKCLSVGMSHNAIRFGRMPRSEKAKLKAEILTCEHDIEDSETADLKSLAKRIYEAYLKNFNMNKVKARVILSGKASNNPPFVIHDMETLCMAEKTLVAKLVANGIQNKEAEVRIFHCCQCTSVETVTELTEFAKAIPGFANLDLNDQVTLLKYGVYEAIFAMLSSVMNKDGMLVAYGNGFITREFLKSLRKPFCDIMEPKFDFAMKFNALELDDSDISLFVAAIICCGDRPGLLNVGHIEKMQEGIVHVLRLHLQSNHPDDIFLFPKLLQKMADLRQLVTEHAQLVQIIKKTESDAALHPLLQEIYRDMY
Chain of Bile acid receptor (Homo sapiens) (Q96RI1 whole entry, looked up): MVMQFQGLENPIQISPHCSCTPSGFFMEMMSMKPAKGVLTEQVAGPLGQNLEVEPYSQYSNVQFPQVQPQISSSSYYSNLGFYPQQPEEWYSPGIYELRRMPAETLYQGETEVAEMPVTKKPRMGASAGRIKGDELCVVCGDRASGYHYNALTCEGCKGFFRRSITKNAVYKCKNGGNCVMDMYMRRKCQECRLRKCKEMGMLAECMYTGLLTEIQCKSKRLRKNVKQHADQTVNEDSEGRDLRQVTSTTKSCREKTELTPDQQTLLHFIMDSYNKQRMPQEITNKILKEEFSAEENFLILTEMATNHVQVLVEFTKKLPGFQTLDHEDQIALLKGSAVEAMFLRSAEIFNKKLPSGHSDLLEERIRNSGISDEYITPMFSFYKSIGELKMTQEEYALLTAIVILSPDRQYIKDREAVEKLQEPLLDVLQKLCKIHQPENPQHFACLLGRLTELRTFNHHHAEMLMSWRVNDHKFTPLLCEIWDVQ
Chain of Nuclear receptor subfamily 1 group I member 2 (Rattus norvegicus) (Q9R1A7 whole entry, looked up): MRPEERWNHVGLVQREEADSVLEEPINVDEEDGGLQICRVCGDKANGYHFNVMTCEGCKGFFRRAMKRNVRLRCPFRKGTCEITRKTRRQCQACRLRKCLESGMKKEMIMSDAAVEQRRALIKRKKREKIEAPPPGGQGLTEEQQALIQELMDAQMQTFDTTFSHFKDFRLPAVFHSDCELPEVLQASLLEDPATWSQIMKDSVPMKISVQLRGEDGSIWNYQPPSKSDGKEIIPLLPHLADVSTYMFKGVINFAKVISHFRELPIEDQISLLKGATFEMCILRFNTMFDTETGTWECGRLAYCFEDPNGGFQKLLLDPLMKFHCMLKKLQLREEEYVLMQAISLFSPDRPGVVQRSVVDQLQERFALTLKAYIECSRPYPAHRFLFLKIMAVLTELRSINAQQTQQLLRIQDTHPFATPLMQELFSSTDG

In the case of Cc1cc(NC(=O)c2ccc(Cl)c(Cl)c2)ccc1-c1cc2ccccc2oc1=O, the Potency (Furin (Homo sapiens)) is reported as 66.3 µM (active), the Potency [1] is reported as 44.7 µM (active) and the Potency [2] is reported as 31.6 µM (active). The Potency [3] was “inactive” and the Potency [4] was “inactive”.

For O=C(Nc1cccc(C(=O)OCc2cc(=O)n3nc(C4CC4)sc3n2)c1)c1cccc(F)c1, the Potency (Furin (Homo sapiens)) was 41.8 µM (active), the Potency [1] was 50.1 µM (active) and the Potency [5] was “inactive”. For the same molecule, the Potency [2] was 25.1 µM (active) and the Potency [4] was “inactive”.

With CC(C)c1nn2c(=O)cc(COC(=O)c3cccc(NC(=O)c4ccccc4F)c3)nc2s1 the Potency (Furin (Homo sapiens)) was “inactive”, the Potency [1] was “inactive” and the Potency [2] was “inactive”. The Potency [4] was “inactive”.

In the case of Cc1ccc(-c2nnc(Nc3ccc(O)cc3)c3ccccc23)cc1S(=O)(=O)NCc1nc2ccccc2[nH]1, the Potency (Furin (Homo sapiens)) is reported as “inactive”, the Potency [1] is reported as “inactive” and the Potency [2] is reported as “inactive”.

With O=C(O)c1ccc(NC(=O)c2cn(-c3ccccc3)nc2-c2ccc(Br)cc2)cc1 the Potency (Furin (Homo sapiens)) was “inactive”, the Potency [1] was 8.91 µM (active) and the Potency [2] was 6.31 µM (active). The Potency [3] was 44.7 µM (active) and the Potency [6] was 35.5 µM (active).

In the case of Cc1ccc2nc(-c3ccc(N=Nc4cc(S(=O)(=O)O)c5ccccc5c4O)cc3)sc2c1S(=O)(=O)O, the Potency (Furin (Homo sapiens)) is reported as 59.1 µM (active), the Potency [1] is reported as 3.16 µM (active) and the Potency [5] is reported as “inactive”. The Potency [2] was 2.82 µM (active), the Potency [3] was “inactive” and the Potency [4] was “inactive”.

With O=S(=O)(Nc1ccc(Cl)cc1)c1ccc(NS(=O)(=O)c2ccc3c(c2)OCCO3)cc1 the Potency (Furin (Homo sapiens)) was “inactive”, the Potency [1] was 44.7 µM (active) and the Potency [2] was 35.5 µM (active). For the same molecule, the Potency [6] was 31.6 µM (active).

For CCN(Cc1cccc(S(=O)(=O)O)c1)c1ccc(C(=C2C=CC(=[N+](CC)Cc3cccc(S(=O)(=O)O)c3)C=C2)c2ccccc2S(=O)(=O)[O-])cc1, the Potency [7] was “inactive”, the outcome [8] was “inactive” and the outcome [9] was “inactive”. The max response [10] was -15.8%, the outcome [11] was “inactive” and the Potency [12] was “inactive”. For the same molecule, the outcome [13] was “inactive”, the max response [14] was -7.12% and the outcome [15] was “inactive”. For the same molecule, the outcome [16] was “inactive”, the max response [17] was -12.5% and the max response [18] was 8.56% (inactive). The activity change % (negative = inhibition) [19] was -4.53% (inactive), the Potency [20] was “inactive” and the activation [21] was 1.38% (inactive). The activation [22] was 1.84% (inactive), the activation [23] was -6.97% (inactive) and the max response [24] was -9.68% (inactive). For the same molecule, the outcome [25] was “inactive”, the Potency [26] was 35.5 µM (active) and the Potency [27] was 31.6 µM (active). The Potency (Furin (Homo sapiens)) was “inactive”, the Potency [1] was 3.55 µM (active) and the Potency [5] was “inactive”. For the same molecule, the Potency [3] was 200 µM (active), the max response [28] was -11% (inactive) and the outcome [29] was “inactive”.
